Test results from ChEMBL document CHEMBL3988442, “University of Dundee, Small-Polar-MMV Screening Library” (2021).
Out of some 38,000 compounds screened, about 1,200 (3.2%) showed an effect of 50% or more. The median lay at about -58%. The list comes from a sample in which strong results are over-represented; it also holds similar structures and randomly drawn compounds.

test system: Plasmodium falciparum; assay: Calibr Malaria Delayed Death Assay SOP; assay type: functional, organism-based; design: scale not given: in the data most compounds retested in dose-response had high values; settings: concentration 4.99e-06 (unit not given; other assays of the set use mol/L)

Structure (SMILES)	Percent Effect
Cn1c(CN2CCCCC2)cc(=O)c(O)c1CN1CCCCC1	81.24%
Cc1cccc(C(C)NCC2CCS(=O)(=O)CC2)c1 (configuration not stated)	7.654%
CCOCC1CN(C(=O)Cc2ccccn2)Cc2cnn(CC)c21 (configuration not stated)	-151.3%
COc1ccc(F)cc1C(C)NC(=O)Cn1ccc(=O)n(C)c1=O (configuration not stated)	-164.7%
CCn1nc2c(cc1=O)CN(c1ncnc3sccc13)CC2	2.158%
O=C(O)C(F)(F)F.O=C(O)C(F)(F)F.O=C1NC2(CCN(Cc3ccoc3)CC2)CC1c1ccncc1 (configuration not stated)	-15.5%
NC(=O)N1CCCC(C(=O)NCc2ccccc2OC(F)(F)F)C1 (configuration not stated)	-135.5%
O=C(c1ccc(F)c(Br)c1)N1CCCN2CCCC2C1 (configuration not stated)	22.61%
CN1CCN(Cc2ccccc2CNC(=O)c2ccc(Br)cc2F)CC1	47.71%
Cl.N[C@@H](Cc1ccccc1)c1nnc(S(=O)(=O)Cc2ccc(Cl)cc2)o1	-112.8%
CCC1=NN2C(=N)/C(=C\c3cccn3-c3ccc(Cl)cc3)C(=O)N=C2S1	17.01%
CCN(CC1CCCN(CCc2cccc(OC)c2)C1)C(=O)CN(C)C (configuration not stated)	83.05%
COc1cc(N2C[C@H]3CCC[C@@H](CN4CCOCC4)[C@H]3C2)ncn1.O=C(O)C(F)(F)F	-88.21%
Fc1ccc(CN2CCCCC2Cn2cncn2)c2ncccc12 (configuration not stated)	64.52%
NC(=O)Cn1cnc2nc3n(c2c1=O)CCC3	-106.4%
CC(C)CC(NCc1ccsc1)c1ccccn1 (configuration not stated)	58.77%
CCn1nnc2c1C(COC)CN(C(=O)Cc1ccccn1)C2 (configuration not stated)	-16.62%
Cc1ncsc1CNCC(C)c1nc2ccccc2o1 (configuration not stated)	-88.91%
CNc1cc(C)nc(N2C[C@H](NC(=O)C3CCOCC3)[C@@H](C3CC3)C2)n1	-47.54%
COc1cc(CNc2cc(N3CCCC3CO)ncn2)ccn1 (configuration not stated)	-84.2%
CNS(=O)(=O)CCCN1CCCCCC1c1ccc(C)o1 (configuration not stated)	7.133%
CC(C)Oc1ccc(C(O)CNCc2ccccc2C(F)(F)F)cc1 (configuration not stated)	82.7%
CN1CCN(c2ccccc2NC(=O)NCC[S+](C)[O-])CC1 (configuration not stated)	-127.8%

Structure (SMILES)	Percent Effect
NC(=O)c1ccc(N2CCCCC2)c(NC(=O)c2ccc(Br)cc2)c1	70.21%
Cc1ncsc1-c1nnc(C2CCN(Cc3ccc(Cl)cc3)CC2)o1	-44.81%
CCn1cc(CNCC(c2ccc(C)s2)N2CCOCC2)cn1 (configuration not stated)	64.77%
NCc1n[nH]c(-c2cccc(F)c2)n1	-72.36%
OCC1CCCCN1CCn1ccnc1-c1nc2ccccc2[nH]1 (configuration not stated)	10.13%
Cc1nc(N2CCN(C(=O)NCc3cscn3)CC2)sc1C	-173%
Cc1ccc(CN(CCN(C)C)C(=O)Nc2ccc(C)c(C#N)c2)s1	40.03%
Brc1ccc(C2(NCc3noc(C4CC4)n3)CCC2)cc1	8.334%
CNC(=O)CN1CCC(NC2CSCCc3ccccc32)CC1 (configuration not stated)	-108%
CC1CCCN(C(=O)Nc2ccc(F)c(C(N)=O)c2)C1 (configuration not stated)	-56.74%
Cc1cccc(C(=O)N2CCCn3cnc(CN4CCCC4=O)c3C2)n1	-0.7301%
COc1ccc(Oc2ccc(C(F)(F)F)cn2)cc1CN1CCCC1	49.66%
CCc1ccc(OCC(O)CN2CCN(CC)CC2)cc1 (configuration not stated)	-62.39%
COc1cccc(CNCc2ccc(F)c(Cl)c2)c1O	79.38%
Cn1cc(CN2CC3(CCN(Cc4ccsc4)C3)C2)cn1	-1.772%
COc1cc(OC)c(CNC(=O)NCc2ccc(C#N)cc2)c(OC)c1	-15.69%
COc1ccc(C(=O)N(CCO)Cc2ccccc2)c(OC)n1	-39.82%
COc1c(C(N)=O)cn(C)c1-c1nc2cc(NC(C)=O)ccc2n1C	-29.86%
Cn1ccnc1SCCNC1CCN(c2ncccn2)CC1	-15.99%
CO[C@@H]1CCN(Cc2nccs2)C[C@@H]1Cc1ccccc1.O=C(O)C(F)(F)F	-15.24%
O=C(c1ccoc1)N1CCC(Nc2cccnn2)CC1	-103.3%
CNC(=O)CN1CCC(CN(C)Cc2ccccc2N(C)C)CC1	-85.31%
O=C(N[C@@H]1CCCNC1)C1(Oc2ccc(Cl)cc2)CCNCC1	-19.49%

Structure (SMILES)	Percent Effect
NC(=O)CN(C(=O)c1c[nH]c2ncccc12)C1CCCC1	-54.97%
CCCc1nc2c(c(C)c(C)n2Cc2ccccn2)c(N)c1CC	58.37%
CCOc1ccc2ccccc2c1CNCC1CCNCC1.Cl.Cl	91.29%
CC(C)c1ccc(CN2C(=O)C3(CCNCC3)Nc3ccccc32)cc1	81.43%
CN1[C@H](Cn2cncn2)C[C@@H]2CN(Cc3cccc(C#N)c3)CC[C@@H]21.O=C(O)C(F)(F)F.O=C(O)C(F)(F)F	-71.32%
COC1CCN(CCNC(=O)NC(C)c2cccc(Cl)c2)CC1 (configuration not stated)	23.1%
CN1CCCN(c2nccc(-c3c[nH]nc3-c3ccncc3)n2)CC1	65.32%
CC(Nc1nc(-c2ccccc2)nc2c1CCNCC2)c1cccnc1 (configuration not stated)	90.56%
CN1CCN(CC(NCc2cccc(O)c2)c2ccccc2)CC1 (configuration not stated)	-102.1%
Cc1cc(F)ccc1S(=O)(=O)NCC(O)c1cccn1C (configuration not stated)	-27.19%
Cc1cccnc1CN(C)c1ncnc2[nH]ccc12	-141.2%
CCc1nc(CN2CCCN(Cc3noc(C4CC4)n3)CC2)cs1	-72.76%
CC(C)c1cccc(S(=O)(=O)NCCCN2CCC(O)CC2)c1	31.74%
Cc1occc1C(=O)N1C[C@@H]2OCCN(CCN3CCCC3)[C@@H]2C1.O=C(O)C(F)(F)F.O=C(O)C(F)(F)F	-96.04%
CCn1cnnc1CNC(=O)N1CCN(CC(C)C)CC1	-55.6%
Cc1ccc(C2(CN(C)Cc3snnc3C)CCNCC2)nc1	-24.27%
O=C(C1CC1)N1CCC(C(=O)N2CCC(c3ccc(F)cc3)C2)CC1 (configuration not stated)	-98.79%
CCN1CCCC(O)(CNCc2ccccc2F)C1 (configuration not stated)	38.87%
Cc1n[nH]c(C)c1-c1cc(-c2cc[nH]c2)nc(N)c1C#N	-97.75%
N#CCCSc1nnc(Cc2ccccc2F)o1	0.1656%
CN1CCCCC1C(=O)N1CCN(c2ccccc2C#N)CC1 (configuration not stated)	8.936%
